Experimental data taken from PubChem BioAssay AID1159580 (chemical genetic matrix, 2015).
The campaign covered roughly 5,500 compounds. About 2,000 (36%) were called active. Inconclusive results (about 18%) are left out. No stated cut-off is given here; in the data, active means normalized growth mostly below about 0.91 (no sharp cut-off); inconclusive means no clear call, values can overlap the other calls; inactive means mostly above about 0.92. The list shows a part of the results.

Experiment: chemical genetic growth profiling, strain panel (AID 1159580);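 further: tested at 20 µM; growth read once vehicle control cultures reached saturation at 30 °C; 1 = growth at the plate median or of vehicle wells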
Conditions: S. cerevisiae deletion strains, growth OD

Measured: normalized growth

CC(C)(Oc1ccc(C2CC2(Cl)Cl)cc1)C(=O)O (configuration not stated)
inactive: locus YAL021C, strain ccr4, stronger effect = lower value 1 | locus YAL026C, strain drs2, stronger effect = lower value 1 | locus YAL030W, strain snc1, stronger effect = lower value 1 | locus YAL040C, strain CLN3, stronger effect = lower value 0.988 | locus YBL061C, strain skt5, stronger effect = lower value 0.997 | locus YBR009C, strain hhf1, stronger effect = lower value 0.995 | locus YBR023C, strain chs3, stronger effect = lower value 0.992 | locus YBR171W, strain sec66, stronger effect = lower value 0.996 | locus YBR231C, strain swc5, stronger effect = lower value 0.997 | locus YBR279W, strain paf1, stronger effect = lower value 1.02 | locus YCL011C, strain gbp2, stronger effect = lower value 1.01 | locus YCL016C, strain dcc1, stronger effect = lower value 0.992 | locus YCL061C, strain MRC1 (second series), stronger effect = lower value 0.988 | locus YCL061C, strain MRC1, stronger effect = lower value 0.99 | locus YCL069W, strain vba3, stronger effect = lower value 1.01 | locus YCR088W, strain abp1, stronger effect = lower value 0.997 | locus YDL005C, strain med2, stronger effect = lower value 0.998 | locus YDL040C, strain nat1, stronger effect = lower value 1 | locus YDR001C, strain nth1, stronger effect = lower value 1.01 | locus YDR069C, strain doa4, stronger effect = lower value 1 | locus YDR137W, strain rgp1, stronger effect = lower value 0.964 | locus YDR159W, strain sac3, stronger effect = lower value 0.997 | locus YDR195W, strain ref2 0.989 | locus YDR297W, strain sur2, stronger effect = lower value 0.998 | locus YDR334W, strain swr1, stronger effect = lower value 1 | locus YDR335W, strain msn5, stronger effect = lower value 1 | locus YDR392W, strain spt3, stronger effect = lower value 0.944 | locus YEL003W, strain gim4, stronger effect = lower value 1.02 | locus YEL037C, strain rad23, stronger effect = lower value 1.01 | locus YEL061C, strain CIN8 (second series), stronger effect = lower value 1.01 | locus YER002W, strain NOP16, stronger effect = lower value 0.962 | locus YER015W, strain faa2, stronger effect = lower value 0.994 | locus YER016W, strain bim1, stronger effect = lower value 1 | locus YER111C, strain swi4, stronger effect = lower value 0.998 | locus YER155C, strain BEM2 (second series), stronger effect = lower value 1 | locus YFR010W, strain ubp6, stronger effect = lower value 0.99 | locus YGL167C, strain pmr1, stronger effect = lower value 0.998 | locus YGL173C, strain kem1, stronger effect = lower value 1 | locus YGL227W, strain vid30, stronger effect = lower value 1 | locus YGL240W, strain doc1, stronger effect = lower value 1 | locus YGL253W, strain hxk2, stronger effect = lower value 1.01 | locus YHR013C, strain ard1, stronger effect = lower value 0.973 | locus YHR027C, strain rpn1, stronger effect = lower value 0.995 | locus YHR142W, strain chs7, stronger effect = lower value 1 | locus YJL092W, strain hpr5, stronger effect = lower value 1.01 | locus YJL095W, strain BCK1 (second series), stronger effect = lower value 0.997 | locus YJL115W, strain asf1, stronger effect = lower value 0.999 | locus YJL129C, strain trk1, stronger effect = lower value 0.987 | locus YJL154C, strain vps35, stronger effect = lower value 1.01 | locus YJL164C, strain tpk1, stronger effect = lower value 1 | locus YJL166W, strain qcr8, stronger effect = lower value 0.985 | locus YJL187C, strain SWE1, stronger effect = lower value 0.992 | locus YKL160W, strain elf1, stronger effect = lower value 0.978 | locus YKR026C, strain gcn3, stronger effect = lower value 0.997 | locus YKR091W, strain srl3, stronger effect = lower value 1 | locus YLL001W, strain dnm1, stronger effect = lower value 0.968 | locus YLL026W, stronger effect = lower value 1 | locus YLL041C, strain sdh2, stronger effect = lower value 1.01 | locus YLR027C, strain aat2, stronger effect = lower value 0.998 | locus YLR221C, strain rsa3, stronger effect = lower value 0.994 | locus YLR258W, strain gsy2, stronger effect = lower value 1 | locus YLR262C, strain YPT6 (second series), stronger effect = lower value 0.981 | locus YLR320W, strain mms22, stronger effect = lower value 0.976 | locus YLR342W, strain FKS1, stronger effect = lower value 1 | locus YLR357W, strain rsc2, stronger effect = lower value 1.01 | locus YLR370C, strain arc18, stronger effect = lower value 1 | locus YLR384C, strain iki3, stronger effect = lower value 1 | locus YML120C, strain ndi1, stronger effect = lower value 0.985 | locus YMR058W, strain fet3, stronger effect = lower value 1 | locus YMR125W, strain sto1, stronger effect = lower value 0.996 | locus YMR129W, stronger effect = lower value 0.996 | locus YMR205C, strain PFK2, stronger effect = lower value 0.973 | locus YMR231W, strain pep5, stronger effect = lower value 1 | locus YNL071W, strain lat1, stronger effect = lower value 0.998 | locus YNL153C, strain GIM3, stronger effect = lower value 1.01 | locus YNL175C, strain NOP13, stronger effect = lower value 0.98 | locus YNL197C, strain WHI3, stronger effect = lower value 1.08 | locus YNL209W, strain ssb2, stronger effect = lower value 1 | locus YNL224C, strain SQS1, stronger effect = lower value 0.99 | locus YNL248C, strain rpa49, stronger effect = lower value 1 | locus YNL322C, strain KRE1 (second series), stronger effect = lower value 0.984 | locus YNR049C, strain mso1, stronger effect = lower value 1 | locus YOR001W, strain rrp6, stronger effect = lower value 1.02 | locus YOR070C, strain gyp1, stronger effect = lower value 0.998 | locus YOR080W, strain dia2, stronger effect = lower value 0.988 | locus YOR083W, strain WHI5 (second series), stronger effect = lower value 1.01 | locus YOR083W, strain WHI5, stronger effect = lower value 0.977 | locus YOR106W, strain vam3, stronger effect = lower value 0.972 | locus YOR265W, strain rbl2, stronger effect = lower value 1 | locus YOR270C, strain vph1, stronger effect = lower value 0.99 | locus YOR290C, strain snf2, stronger effect = lower value 1.01 | locus YPL051W, strain arl3, stronger effect = lower value 0.994 | locus YPL078C, strain atp4, stronger effect = lower value 0.993 | locus YPL106C, strain sse1, stronger effect = lower value 0.951 | locus YPL240C, strain hsp82, stronger effect = lower value 1.01 | locus YPL241C, strain CIN2, stronger effect = lower value 0.984

O=[N+]([O-])c1ccc(Sc2ssc(=S)c2-c2ccccc2)nc1
active: locus YDL214C, strain PRR2, stronger effect = lower value 0.521 | locus YDR477W, strain SNF1, stronger effect = lower value 0.651 | locus YER123W, strain YCK3, stronger effect = lower value 0.338 | locus YER133W, strain GLC7, stronger effect = lower value 0.512 | locus YFR019W, strain FAB1, stronger effect = lower value 0.546 | locus YGR040W, strain KSS1, stronger effect = lower value 0.673 | locus YGR052W, strain FMP48, stronger effect = lower value 0.449 | locus YHR030C, strain SLT2, stronger effect = lower value 0.159 | locus YHR079C, strain IRE1, stronger effect = lower value 0.247 | locus YHR082C, strain KSP1, stronger effect = lower value 0.471 | locus YJL095W, strain BCK1, stronger effect = lower value 0.175 | locus YJL157C, strain FAR1, stronger effect = lower value 0.485 | locus YJR066W, strain TOR1 (second series), stronger effect = lower value 0.312 | locus YJR066W, strain TOR1, stronger effect = lower value 0.327 | locus YKL067W, strain YNK1, stronger effect = lower value 0.61 | locus YKL203C, strain TOR2, stronger effect = lower value 0.674 | locus YLR113W, strain HOG1, stronger effect = lower value 0.362 | locus YLR133W, strain CKI1, stronger effect = lower value 0.626 | locus YML070W, strain DAK1, stronger effect = lower value 0.371 | locus YMR205C, strain PFK2 (second series), stronger effect = lower value 0.722 | locus YNL020C, strain ARK1, stronger effect = lower value 0.624 | locus YNL183C, strain NPR1, stronger effect = lower value 0.256 | locus YNL307C, strain MCK1 (second series), stronger effect = lower value 0.633 | locus YOL136C, strain PFK27, stronger effect = lower value 0.376 | locus YOR061W, strain CKA2, stronger effect = lower value 0.664 | locus YOR231W, strain MKK1, stronger effect = lower value 0.229 | locus YPL031C, strain PHO85, stronger effect = lower value 0.57 | locus YPL153C, strain RAD53, stronger effect = lower value 0.537 | locus YPL204W, strain HRR25, stronger effect = lower value 0.422 | locus YPL256C, strain CLN2, stronger effect = lower value 0.3
inactive: locus YAR019C, strain CDC15, stronger effect = lower value 0.922 | locus YBL105C, strain PKC1, stronger effect = lower value 0.946 | locus YBR135W, strain CKS1, stronger effect = lower value 0.943 | locus YBR136W, strain MEC1, stronger effect = lower value 0.952 | locus YBR160W, strain CDC28, stronger effect = lower value 0.947 | locus YDL017W, strain CDC7, stronger effect = lower value 0.954 | locus YDL028C, strain MPS1, stronger effect = lower value 0.953 | locus YDL101C, strain DUN1, stronger effect = lower value 0.961 | locus YDL108W, strain KIN28, stronger effect = lower value 0.953 | locus YDL132W, strain cdc53, stronger effect = lower value 0.956 | locus YDR052C, strain DBF4, stronger effect = lower value 0.968 | locus YDR054C, strain cdc34, stronger effect = lower value 0.918 | locus YDR226W, strain ADK1, stronger effect = lower value 1.01 | locus YFL009W, strain cdc4, stronger effect = lower value 0.948 | locus YFL029C, strain CAK1, stronger effect = lower value 0.922 | locus YFR003C, strain YPI1, stronger effect = lower value 0.958 | locus YFR028C, strain CDC14, stronger effect = lower value 0.97 | locus YGR092W, strain DBF2, stronger effect = lower value 0.617 | locus YHR205W, strain SCH9, stronger effect = lower value 0.782 | locus YIL147C, strain SLN1, stronger effect = lower value 0.956 | locus YJL128C, strain PBS2, stronger effect = lower value 1.05 | locus YJR016C, strain ILV3, stronger effect = lower value 0.951 | locus YKL048C, strain ELM1, stronger effect = lower value 0.843 | locus YKL101W, strain HSL1, stronger effect = lower value 0.791 | locus YKL193C, strain SDS22, stronger effect = lower value 0.933 | locus YLR403W, strain SFP1, stronger effect = lower value 0.703 | locus YMR001C, strain CDC5, stronger effect = lower value 0.932 | locus YMR277W, strain FCP1, stronger effect = lower value 0.961 | locus YNL006W, strain LST8, stronger effect = lower value 0.942 | locus YNL161W, strain CBK1, stronger effect = lower value 0.929 | locus YNL207W, strain RIO2, stronger effect = lower value 0.944 | locus YNL222W, strain SSU72, stronger effect = lower value 0.934 | locus YOL078W, strain AVO1, stronger effect = lower value 0.928 | locus YOR119C, strain RIO1, stronger effect = lower value 0.728 | locus YOR329C, strain SCD5, stronger effect = lower value 0.945 | locus YPL209C, strain IPL1, stronger effect = lower value 0.945 | locus YPR025C, strain CCL1, stronger effect = lower value 0.944 | locus YPR106W, strain ISR1, stronger effect = lower value 0.999 | locus YPR111W, strain DBF20, stronger effect = lower value 0.994 | strain NNK1, stronger effect = lower value 0.956 | strain TSCII, stronger effect = lower value 0.917
